# Test results: paper PMC5540273 (PLoS ONE, 2017)
# System: DAPK1
# Conditions: concentration: 1 μM, replicates: in singlicate; n = 1
# 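Also: KINOMEscan kinase panel screen.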
row,Structure (SMILES),%Inh
1,COc1cc(Nc2nccc(N3CCC(NC(=O)Nc4cc(C)ccc4C)C3)n2)cc(OC)c1OC (centres unmarked) [GSK1379762],0%
2,CC(=O)Nc1nc2cnc(Nc3cc(NC(=O)c4cccc(CCC#N)c4)ccc3C)nc2s1,0%
3,Cc1cc(N2Cc3ccccc3C2)nc(Nc2ccc(S(=O)(=O)N3CCOCC3)cc2)n1.Cl [GSK1669917],0%
4,Cc1cccc(-c2nc(C)cc(Nc3ccncc3)n2)n1 [GSK257997],9%
5,O=c1cc(N2CCOCC2)nc2n(Cc3cccc(Cl)c3Cl)ccn12 [GSK2286295],8%
6,Cc1cc(-c2ccc3c(c2)CC[C@@H](N[C@@H](C)c2ccccc2)C3)cnc1N.Cl [GW412617],10%
7,COc1ccccc1CNC(=O)c1cc(C(=O)c2ccccc2C)c[nH]1 [GSK364507],0%
8,Cc1cccc(-c2nc(Nc3cccc(C(N)=O)c3)c3ccccc3n2)n1 [GW876019],15%
9,Cc1csc(-c2nc(Nc3ccncc3)c3ccccc3n2)n1 [GW869640],22%
10,CS(=O)(=O)c1ccc(-c2nc3n(c2-c2ccncc2)CCC3)cc1 [SKF-105942],0%
11,Nc1ncnc2[nH]c(-c3ccccc3)nc12 [AH5015],4%
12,Cc1cccc(-c2nc(Nc3ccncc3)c3ccccc3n2)n1 [GW855857],0%
13,COC(=O)c1c(-c2ccccc2)c2cc(OC)ccc2c(=O)n1Cc1ccccc1,37%
14,Cc1c(Cn2ccn3c(=O)cc(N4CCOCC4)nc23)cccc1C(F)(F)F [GSK2289044],13%
